Measurements: the supplement of paper PMC12494721
Counter-ions that a name gives are not always drawn.

Tests used:
Settings in all cases: 20 µM; incubation time: 27 h, anaerobic, 37 °C;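 for the amine columns active = adjusted P below 0.05 in both replicates with a change the same way and a mean fold change under 0.8 or over 1.25; inactive = the rest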
[1] = test system: Clostridium sporogenes DSM 1664; experiment: growth (OD595) fold change vs plate DMSO controls (fold change (ratio)); higher = more growth
Method in brief: (§1)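 The reported measure is growth: the fold change against the median of DMSO controls on the plate. Absorbance at 595 nm from anaerobic 96-well mGAM cultures grown for 27 h at 37 °C was blank-subtracted, corrected for background with 20 µM compound solutions in water, and converted to OD with a calibration factor of 5. Fold changes above 1.5 appear as NA, and values are the mean of 2 biological replicates.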

[2] = test system: Escherichia coli IAI1; experiment: as above
Method in brief: as §1

[3] = test system: Klebsiella aerogenes DSM 30053; experiment: as above
Method in brief: as §1

[4] = test system: Ruminococcus gnavus DSM 108212; experiment: as above
Method in brief: as §1

[5] = test system: Klebsiella aerogenes DSM 30053; experiment: fold change of Histamine concentration vs plate DMSO controls (fold change (ratio)); higher = more amine produced, active = hit call of the paper (significant change in both replicates, either direction)
Method in brief: (§2)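 Each value is the fold change relative to DMSO-only wells on the same plate. Four gut bacterial strains were grown anaerobically in mGAM at 37 °C for 27 h in 80 µL wells, starting at OD 0.1 before a 1:1 dilution, with compounds at 20 µM final (sweeteners 50 µM). Whole cultures were extracted with cold acetonitrile/methanol containing 0.1% formic acid, centrifuged, and amines were quantified by LC–triple-quadrupole MS (dynamic MRM) against external calibration curves with within-batch drift correction. Values are means of 2 biological replicates.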

[6] = test system: Clostridium sporogenes DSM 1664; experiment: fold change of Tryptamine concentration vs plate DMSO controls (fold change (ratio)); higher = more amine produced, active = hit call of the paper (significant change in both replicates, either direction)
Method in brief: as §2

[7] = test system: Ruminococcus gnavus DSM 108212; experiment: as above
Method in brief: as §2

[8] = test system: Escherichia coli IAI1; experiment: fold change of Putrescine concentration vs plate DMSO controls (fold change (ratio)); higher = more amine produced, active = hit call of the paper (significant change in both replicates, either direction)
Method in brief: as §2

[9] = test system: Klebsiella aerogenes DSM 30053; experiment: as above
Method in brief: as §2

[10] = test system: Escherichia coli IAI1; experiment: fold change of Cadaverine concentration vs plate DMSO controls (fold change (ratio)); higher = more amine produced, active = hit call of the paper (significant change in both replicates, either direction)
Method in brief: as §2

[11] = test system: Klebsiella aerogenes DSM 30053; experiment: as above
Method in brief: as §2

[12] = test system: Ruminococcus gnavus DSM 108212; experiment: fold change of 2-Phenylethylamine concentration vs plate DMSO controls (fold change (ratio)); higher = more amine produced, active = hit call of the paper (significant change in both replicates, either direction)
Method in brief: as §2

Row | SMILES | growth [1] | growth [2] | growth [3] | growth [4] | fold change of Histamine concentration [5] | fold change of Tryptamine concentration [6] | fold change of Tryptamine concentration [7] | fold change of Putrescine concentration [8] | fold change of Putrescine concentration [9] | fold change of Cadaverine concentration [10] | fold change of Cadaverine concentration [11] | fold change of 2-Phenylethylamine concentration [12]
1 | CCN(CC)N=O [NDEA (N-nitrosodiethylamine)] | 1.13 | 1.04 | 1.09 | 1.04 | 0.928 (inactive) | 1 (inactive) | 1.01 (inactive) | 1.01 (inactive) | 0.999 (inactive) | 1.03 (inactive) | 1.01 (inactive) | 1.01 (inactive)
2 | Cc1nnc(-c2ccccc2)c(=O)n1N | 0.969 | 1.05 | 0.993 | 1.01 | 1.04 (inactive) | 0.988 (inactive) | 1.04 (inactive) | 0.965 (inactive) | 1 (inactive) | 1.03 (inactive) | 0.972 (inactive) | 1.13 (inactive)
3 | CC(C)N1C(=O)c2ccccc2NS1(=O)=O | 1.02 | 1.03 | 0.992 | 1.17 | 0.978 (inactive) | 0.976 (inactive) | 0.99 (inactive) | 0.969 (inactive) | 0.979 (inactive) | 0.979 (inactive) | 0.987 (inactive) | 1.03 (inactive)
4 | O=C1C2(Cl)C3(Cl)C4(Cl)C(Cl)(Cl)C5(Cl)C3(Cl)C1(Cl)C5(Cl)C24Cl (configuration not stated) | 0 | 1.09 | 1.04 |  | 1.07 (inactive) | 0.0206 (active) | 0.27 (active) | 1.05 (inactive) | 1.07 (inactive) | 1.14 (inactive) | 1.05 (inactive) | 0.297 (inactive)
5 | CC(C)(C)C(O)C(Oc1ccc(Cl)cc1)n1cncn1 (configuration not stated) | 0.989 | 1.11 | 0.994 | 0.928 | 0.993 (inactive) | 0.962 (inactive) | 0.998 (inactive) | 1.08 (inactive) | 0.999 (inactive) | 0.937 (inactive) | 1 (inactive) | 0.975 (inactive)
6 | CCC(C)c1ccccc1OC(=O)NC (configuration not stated) | 1.06 | 0.988 | 1.09 | 1.01 | 0.948 (inactive) | 0.949 (inactive) | 1.01 (inactive) | 1.05 (inactive) | 1.01 (inactive) | 0.972 (inactive) | 1 (inactive) | 1.03 (inactive)
7 | COCC(=O)N(c1c(C)cccc1C)C(C)C(=O)OC (configuration not stated) | 0.957 | 1.02 | 1.04 | 1.02 | 0.965 (inactive) | 0.98 (inactive) | 0.983 (inactive) | 1.04 (inactive) | 1 (inactive) | 1.01 (inactive) | 1.01 (inactive) | 0.983 (inactive)
8 | CN[C@@H]1[C@@H](O)[C@@H](O[C@@H]2[C@@H](O)[C@H](O[C@H]3O[C@H](CN)CC[C@H]3N)[C@@H](N)C[C@H]2N)OC[C@]1(C)O.CN[C@@H]1[C@@H](O)[C@@H](O[C@@H]2[C@@H](O)[C@H](O[C@H]3O[C@H]([C@@H](C)N)CC[C@H]3N)[C@@H](N)C[C@H]2N)OC[C@]1(C)O.CN[C@@H]1[C@@H](O)[C@@H](O[C@@H]2[C@@H](O)[C@H](O[C@H]3O[C@H]([C@@H](C)NC)CC[C@H]3N)[C@@H](N)C[C@H]2N)OC[C@]1(C)O [Gentamicine sulfate] | 1.12 | 1.03 | 0.994 | 1.16 | 0.948 (inactive) | 0.703 (inactive) | 1.08 (inactive) | 1.02 (inactive) | 1.02 (inactive) | 1.02 (inactive) | 1.05 (inactive) | 1.16 (inactive)
9 | Cc1cccc(C)c1NC(=O)CN1CCCC1=O [Nefiracetam] | 1.01 | 0.985 | 1.02 | 1.06 | 0.973 (inactive) | 1.04 (inactive) | 1.01 (inactive) | 0.988 (inactive) | 1.01 (inactive) | 1.01 (inactive) | 1 (inactive) | 1.01 (inactive)
10 | CN1C(=O)COc2c(C(=O)NC3CN4CCC3CC4)cc(Cl)cc21 (configuration not stated) [Azasetron hydrochloride] | 0.734 | 0.55 | 0.585 | 0.0388 | 1.03 (inactive) | 0.992 (inactive) | 1.02 (inactive) | 0.507 (inactive) | 0.996 (inactive) | 0.512 (inactive) | 0.982 (inactive) | 0.986 (inactive)
11 | COc1ccc(CCN2CCC(Nc3nc4ccccc4n3Cc3ccc(F)cc3)CC2)cc1 [Astemizole] | 1.26 | 1.02 | 1.01 |  | 0.968 (inactive) | 1.02 (inactive) | 0.838 (inactive) | 1.01 (inactive) | 0.988 (inactive) | 1.05 (inactive) | 0.994 (inactive) | 0.796 (inactive)
12 | CN(C)[C@@H]1C(=O)C(C(N)=O)=C(O)[C@@]2(O)C(=O)C3=C(O)c4c(O)ccc(Cl)c4[C@@](C)(O)[C@H]3C[C@@H]12 [Chlortetracycline hydrochloride] | 0.00816 | 0.064 | 0.0706 | 0.431 | 0.0679 (active) | 0.0172 (active) | 0.302 (active) | 0.253 (active) | 0.47 (inactive) | 0.146 (active) | 0.483 (inactive) | 0.271 (active)
13 | CN1CCC2(C)c3cc(O)ccc3N(C)C12 (single isomer, unassigned; (-)) [(-) Eseroline fumarate salt] | 1.01 | 1.04 | 1.03 | 1.16 | 1 (inactive) | 1.02 (inactive) | 0.951 (inactive) | 0.99 (inactive) | 1 (inactive) | 0.994 (inactive) | 0.995 (inactive) | 0.954 (inactive)
14 | Oc1ccc(Cl)cc1Cc1cc(Cl)ccc1O [Dichlorophen] | 0.903 | 0.835 | 0.919 | 0.819 | 1.13 (inactive) | 0.732 (inactive) | 0.561 (active) | 1.21 (inactive) | 0.97 (inactive) | 1.66 (active) | 0.975 (inactive) | 0.635 (inactive)
15 | CCOC(=O)c1cncn1[C@H](C)c1ccccc1 [Etomidate] |  | 1.22 | 0.988 | 0.931 | 0.992 (inactive) |  | 1.06 (inactive) | 0.985 (inactive) | 1.07 (inactive) | 0.973 (inactive) | 1.07 (inactive) | 1.19 (inactive)
16 | CCNCC(O)c1cccc(O)c1 (configuration not stated) [Etilefrine hydrochloride] | 0.977 | 0.971 | 0.996 | 0.981 | 1.05 (inactive) | 1.03 (inactive) | 0.959 (inactive) | 0.997 (inactive) | 1.01 (inactive) | 0.991 (inactive) | 0.987 (inactive) | 0.949 (inactive)
17 | CCN(CC)C(C)C(=O)c1ccccc1 (configuration not stated) [Amfepramone hydrochloride] | 1.04 | 1.05 | 1.02 | 1.06 | 0.955 (inactive) | 1.03 (inactive) | 1.06 (inactive) | 1.06 (inactive) | 0.982 (inactive) | 0.938 (inactive) | 1.01 (inactive) | 1.06 (inactive)
18 | CN1C[C@H](C(=O)N[C@]2(C)O[C@@]3(O)[C@@H]4CCCN4C(=O)[C@H](Cc4ccccc4)N3C2=O)C[C@@H]2c3cccc4[nH]cc(c34)C[C@H]21 [Dihydroergotamine tartrate] | 1.2 | 1.13 | 1.1 | 0.827 | 0.89 (inactive) | 0.928 (inactive) | 0.982 (inactive) | 1.06 (inactive) | 0.984 (inactive) | 0.966 (inactive) | 1.01 (inactive) | 0.921 (inactive)
